Molecules are shown by their SMILES. Records with an inconclusive call do not appear. Unmarked numbers belong to inactive results. The source made the active and inactive calls. Calls come from the whole dose curve; as a rule, active = well fitted inhibition curve with a large enough effect; inconclusive = small, poorly fitted or top-dose-only effect; inactive = flat fitted curve, though single readings scatter.

The record followed here is PubChem BioAssay (NCATS).
% is set by controls: 0 for no effect and ±100 for the full control effect.

Sequence of Calcium and integrin-binding protein 1 (Homo sapiens) (Q99828 whole entry, looked up): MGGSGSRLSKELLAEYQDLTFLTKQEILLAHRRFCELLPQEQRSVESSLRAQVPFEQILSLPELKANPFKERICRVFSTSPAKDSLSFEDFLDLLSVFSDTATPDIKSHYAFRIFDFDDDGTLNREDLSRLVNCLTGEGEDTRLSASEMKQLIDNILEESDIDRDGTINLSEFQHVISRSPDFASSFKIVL

The assay concerns the target Calcium and integrin-binding protein 1 (Homo sapiens) (UniProt Q99828). As to the kind of experiment: Primary qHTS for Identification of Calcium Integrin Binding Protein 1 (CIB1) Competitor (AID 1508620).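 Note: GST tagged CIB1 binding a fluorescein labelled alphaIIb integrin peptide tracer; top concentration of the series differs between compounds.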 The settings on record: CIB1-GST / FITC-alphaIIb peptide fluorescence polarization; series mostly up to 114 µM; activity change, negative = inhibition: at the top concentration. An outline of the steps: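 CIB1-GST (1 uM final) and compound incubated 15 min at room temperature before adding FITC-alphaIIb peptide tracer (100 nM final). Competition for binding read by fluorescence polarization (ex 480, em 540) after another 15 min at room temperature.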
`Cc1cccc(-c2csc3ncnc(Sc4nnnn4C)c23)c1`: the “activity change, negative = inhibition” value is 2.81%. Still for that read-out and setting: to `CC(=O)c1ccc(N2CCN(S(=O)(=O)c3cc4c(cc3Cl)NC(=O)C4)CC2)cc1` belongs -22%.

`C[C@@H](NC(c1ccc(F)cc1)c1ccc2cccnc2c1O)c1ccccc1` (some centres undefined): the Potency result was “inactive”. For the compound `CN1CCN(Cc2cc(COCc3ccccc3)c3cccnc3c2O)CC1`, the “activity change, negative = inhibition” value is -6.17%. For the compound `CC(C)(C)OC(=O)CC(=O)NNC(=O)c1cc2ccccc2[nH]1`, the “activity change, negative = inhibition” value was 1.68%. On the same count and under the same terms, to `CC(=O)c1ccc(N2CCN(S(=O)(=O)c3ccc4c(c3)oc(=O)n4C)CC2)cc1` belongs 5.68%; to `COc1ccc(C2=Nn3c(nnc3-c3cccc(OC)c3)SC2)cc1`, 2.19%; to `CC(C)(C)OC(=O)N1CCN(c2ccc(NCc3cnc(-c4ccc(C#N)cc4)o3)cc2)CC1`, -0.444%. Still for that read-out and setting: in the case of `Cc1csc(CNc2ncnc3ccc(-c4ccc(C(C)O)o4)cc23)n1` (centres undefined) it was -15.6%; in that of `N#CN1CCC(NS(=O)(=O)c2ccc(C(F)(F)F)cc2)C1` (centres undefined), -2.58%; in that of `O=C1c2ccccc2C(=O)N1c1nccs1`, -0.877%.

As to `CC(=O)Nc1sc2c(c1-c1cccnc1)CCNC2`, the “activity change, negative = inhibition” value was 7.05%.

As to `COCCN1C(=O)c2ccccc2NC1c1ccc(OC)c(COc2c(C)cc(NC(C)=O)cc2C)c1` (centres undefined), the “activity change, negative = inhibition” value was 3.02%.

Take `CS(=O)(=O)c1ccc(C(=O)OCC(=O)N2CCC(c3ccccc3)CC2)cc1[N+](=O)[O-]`: the “activity change, negative = inhibition” value was -13.5%. In the case of `CC(C)Oc1cccc(-c2csc(N3CCC(C(N)=O)CC3)n2)c1`, the “activity change, negative = inhibition” value was 1.35% [at 384 µM]. On the same count and under the same terms, in the case of `NC(=O)C1CCN(c2nc(-c3cccc4ccccc34)cs2)CC1` it was -3.58%. Regarding `O=C(Nc1ccc(Cl)c(S(=O)(=O)N2CCOCC2)c1)c1ccc(S(=O)(=O)N2CCOCC2)cc1`, the “activity change, negative = inhibition” value was 1.09%. In the case of `Cc1ccc(NS(=O)(=O)c2ccc(N3CCCC3=O)cc2)cc1C`, the “activity change, negative = inhibition” value is 4.41%. As for `COc1ccc(-c2nc3ccccc3c(=O)n2Cc2ccccc2)cc1COc1ccc(NC(C)=O)cc1`, the “activity change, negative = inhibition” value was 4.9%. Consider `O=C(O)c1ccc2c(c1)C(=O)N([C@H](Cc1ccc(C(F)(F)F)cc1)C(=O)O)C2=O`, for which the “activity change, negative = inhibition” value was -1.54%. Turning to `O=C(CNC(=O)c1ccccc1Cl)OC(C(=O)Nc1cc(C(F)(F)F)ccc1Cl)c1ccccc1` (centres undefined), the “activity change, negative = inhibition” value is 3.67%. As to `Cc1cc(C)n2ncc(C(=O)NC3CCC(C(C)(C)C)CC3)c2n1` (centres undefined), the Potency entry was “inactive”. With `N=c1c2c(ccn1CCCCc1ccccc1)Oc1ccc3ccccc3c1C2c1ccccc1` (centres undefined), the “activity change, negative = inhibition” value was 7.78%. For `CCOC(=O)C1CCN(C(=O)C2(NC(=O)Nc3ccccc3Cl)CCC2)CC1`, the “activity change, negative = inhibition” value is -2.76%. The same measure, in the same setting: in the case of `COc1ccc(C2Nc3ccccc3C(=O)N2Cc2ccc(Cl)cc2)cc1COc1ccc(NC(C)=O)cc1` (centres undefined) it was 3.44%; in that of `CC(=O)Nc1sc2c(c1-c1ccccc1F)CCNC2`, 1.4%. With `CC(=O)NC(c1ccco1)c1cc(Cl)c2ccc(N3CCCCC3)nc2c1O` (centres undefined), the “activity change, negative = inhibition” value was -4.89%. The same measure, in the same setting: to `Cc1ccc(CNc2ncc(N3CCCCC3)cn2)cc1` belongs -3.02%; to `Cc1cc2c(s1)c1cnn(Cc3ccc(C(F)(F)F)cc3F)c(=O)c1n2C`, 1.77%. Same read-out and setting: in the case of `COc1ccc(NC(=O)C(OC(=O)CNC(=O)c2ccccc2)c2ccccc2)cc1Cl` (centres undefined) it was -3.06%; in that of `Fc1ccccc1-c1nc(-c2ccc(-c3nn[nH]n3)cc2)no1`, -12.5%; in that of `O=S(=O)(NC1CCC(CNS(=O)(=O)c2c(F)cccc2F)CC1)c1ccc2c(c1)OCCO2` (centres undefined), -2.93%. Consider `O=S(=O)(c1ccc2c(c1)OCCO2)N1CCN(S(=O)(=O)c2ccccc2OC(F)(F)F)CC1`, for which the “activity change, negative = inhibition” value was -5.46%. Take `CN1CCc2sc(NC(=O)Cc3ccccc3)c(C(=O)Nc3ccc(Cl)cc3)c2C1`: the “activity change, negative = inhibition” value is 2.33%. Take `CCOc1ccccc1-c1nnc2n1N=C(c1cccc(OC)c1)CS2`: the “activity change, negative = inhibition” value was -4.08%. Same read-out and setting: to `Cc1cccc(-n2cnc3cc(C(=O)N4CCCC(C(F)(F)F)C4)ccc32)c1` (centres undefined) belongs -0.102%; to `COc1ccccc1C1=Nn2c(nnc2-c2ccccc2OC)SC1`, 5.28%; to `Oc1ccc(CNc2nccc3ccccc23)c2cccnc12`, 0.4%. The same measure, in the same setting: to `COc1ccc(-c2nnc3n2N=C(c2c(OC)cccc2OC)CS3)cc1` belongs 0.483%.
